From PubChem
Sampled rows, rich in hits. Any-hit rate of the full collection: about 9.2%.
ELG1 repair inh: inhibitors of ELG1-dependent DNA repair in HEK293T cells. Potency, µM (top dose mostly 46.1 µM), for the others: at the top dose activity change, negative = inhibition, hits mostly inhibitors. HEK293T ELG1-luciferase reporter, luminescence, 16 h; DNA damage induced by 5-fluorouridine. actives 2.3% (n = 330,000); further: on the % scale 0 is the no-effect control and ±100 the full control effect; nearly all actives have a fitted effect of over 55% in size
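DMSO vehicle served as the neutral condition. Each well held 2,000 cells given 5-fluorouridine plus compound; after 16 hr at 37 °C/5% CO2, ONE-Glo was added and luciferase measured 30 min later.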
SMN2 splice enh: SMN2 splice variant enhancement; actives 2.8% (n = 210,000); AID 1458; HEK293 SMN2-luciferase splicing reporter, luminescence, 30-36 h; Potency, µM (doses to about 46.1 µM), without a hit: top-dose activity change, positive = activation, most hits filed as activators; further: % of control where 0% means no effect; nearly all actives have a fitted effect of over 55% in size
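qHTS luciferase splicing reporter: luminescence rises when SMN2 exon 7 is included in transfected HEK293 cells. Compound exposure lasted 30-36 h at 37C, with 4.5 mM final sodium butyrate as control, followed by a ONE-Glo read.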
Rab9 promoter act: activates the Rab9 promoter. Huh7 Rab9 promoter-luciferase reporter, luminescence, 24 h. Potency, µM (highest dose often 9.22 µM), for inactives: at the top dose activation, negative = inhibition, actives largely listed as activators. actives 2.8% (n = 320,000). AID 485297; further: % of control where 0% means no effect; nearly all actives have a fitted effect of over 60% in size
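Luciferase signal after 10 min detection reagent at ambient indicates Rab9 promoter upregulation; stably transfected Huh7 cells were treated 24 h with compound in DMSO at 37 °C, 5% CO2.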
FLuc modulator: inhibits or activates purified firefly luciferase, miR-21 counter-screen. actives 6.9% (n = 360,000). Potency, µM (highest dose often 57.5 µM), for inactives: top-dose activity change, negative = inhibition, usual class: inhibitors. purified FLuc, Km substrates, luminescence inhibition;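 further: plate controls were vehicle for no effect and reference inhibitor for full effect; nearly all actives have a fitted effect of over 55% in size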
Target sequence (P08659 whole entry, looked up): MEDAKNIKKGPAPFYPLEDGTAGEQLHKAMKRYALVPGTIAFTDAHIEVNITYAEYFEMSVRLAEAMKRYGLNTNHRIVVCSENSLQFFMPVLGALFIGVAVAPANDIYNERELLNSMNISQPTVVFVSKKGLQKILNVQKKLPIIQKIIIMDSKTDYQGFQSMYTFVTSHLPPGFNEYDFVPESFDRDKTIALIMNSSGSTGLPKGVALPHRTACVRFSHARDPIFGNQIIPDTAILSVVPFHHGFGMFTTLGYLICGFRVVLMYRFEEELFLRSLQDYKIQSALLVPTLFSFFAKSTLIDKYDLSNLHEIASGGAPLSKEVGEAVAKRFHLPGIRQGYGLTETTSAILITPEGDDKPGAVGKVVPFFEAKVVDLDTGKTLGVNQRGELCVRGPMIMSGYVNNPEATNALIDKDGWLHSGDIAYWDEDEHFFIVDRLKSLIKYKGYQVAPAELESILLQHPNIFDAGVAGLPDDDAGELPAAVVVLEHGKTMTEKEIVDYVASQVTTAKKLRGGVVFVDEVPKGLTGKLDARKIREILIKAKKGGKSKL
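Purified P. pyralis luciferase, 10 nM final, with Km-level 10 uM D-luciferin and 10 uM ATP in 50 mM Tris acetate pH 7.5, 10 mM Mg acetate, 0.01% Tween-20, 0.05% BSA; 6-point qHTS titration about 60 µM downward; luminescence read.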
NPC1 prom act: activators of NPC1 promoter; AID 485313; Potency, µM (doses to about 9.22 µM), for inactives: at the top dose activation, most hits filed as activators; Huh7 NPC1 promoter luciferase reporter, 24 h; actives 2.4% (n = 320,000); further: % of control where 0% means no effect; nearly all actives have a fitted effect of over 60% in size
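Luciferase expression driven by the NPC1 promoter was measured in stably transfected Huh7 cells after a 24 h compound incubation, using a luciferase reagent and a luminescence read.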
ELG1 genotox: genotoxicity induction in ELG1-luciferase HEK293T cells; actives 1.3% (n = 330,000); AID 504466; Potency, µM (top dose mostly 46 µM), for the others: at the highest dose activity change, positive = activation, actives largely listed as activators; HEK293T ELG1-luciferase reporter, luminescence, 16 h; further: % of control where 0% means no effect; nearly all actives have a fitted effect of over 60% in size
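DMSO vehicle served as control against compound-treated ELG1-luciferase HEK293T cells; exposure lasted 16 hr at 37 °C and 5% CO2, followed by ONE-Glo luminescence detection after 30 min.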
An asterisk follows results filed as active; u = inconclusive; x = no result given; [ ] = remark or other dose. The call rests on the fitted dose curve; in most records, active means well fitted curve in the direction sought with a large enough effect; inconclusive means small, poorly fitted or top-dose-only effect, or another doubt; inactive means no such curve, though single readings can be large; an effect the other way counts as inactive or inconclusive. Potency means the concentration at half of the fitted maximal effect.

SMILES	ELG1 repair inh	SMN2 splice enh	Rab9 promoter act	FLuc modulator	NPC1 prom act	ELG1 genotox
CC(C)(C)/C(O)=C/c1nc2ccccc2[nH]c1=O	9%	2%	1%	0%	-1%	0%
COc1cc(C)nc(N2CCCC(C(=O)NC3CCC(C)CC3)C2)n1 (stereo not drawn)	u	u	4µM*	11µM*	3.2µM*	u
CC(Sc1nncs1)C(=O)Nc1ccc(Cl)cn1 (stereo not drawn)	6%	-13%	1%	4%	-5%	0%
O=C1NC(=O)C2(CCCCCCCCCCC2)N1	-12%	x	-3%	11%	-2%	0%
COC(=O)c1cc(Cl)ccc1NC(=O)CSc1ncc(S(=O)(=O)c2ccc(Br)cc2)c(=O)[nH]1	x	1%	x	11µM*	x	x
c1ccc(-c2ccc(C3=Nn4c(nnc4-c4cc(-c5ccccc5)n[nH]4)SC3)cc2)cc1	-25%	-10%	-10%	4.8µM*	14%	-8%
C=C(C)Cn1cnc2cc(C)c(C)cc21	-9%	-10%	0%	4%	-2%	0%
O=C(Nc1cccc(Br)c1)c1ccc(Cl)c(S(=O)(=O)N2CCOCC2)c1	16µM*	-57%	-31%	-17%	-20%	-24%
O=c1nc(/C=C/c2ccc(O)c(O)c2)oc2ccccc12	u	x	u	8.5µM*	u	21µM*
CCc1noc(C)c1C(=O)Nc1nc(-c2ccc(OC)c(OC)c2)cs1	u	x	-7%	-13%	-4%	-39%
COc1ccc(/C=C\c2nc(=O)c3ccccc3o2)cc1	u	x	u	3.8µM*	u	u
O=C(COc1ccccc1)Nc1nc2ccccc2[nH]1	u	u	3.5µM*	12µM*	u	4.5µM*
Fc1ccccc1-c1nc(-c2cnccc2C(F)(F)F)no1	u	x	10%	u	1%	-11%
Cc1c(NC(=O)c2cc(-c3ccccc3)on2)c(=O)n(-c2ccccc2)n1C	4%	31%	-4%	-1%	-3%	-7%
COc1ccc(-c2nc3ccccc3s2)cc1NC(=O)c1ccccc1F	x	2%	x	0%	x	x
O=[N+]([O-])c1cccc(/C=N/Nc2nc(NCc3ccccc3)nc(N3CCOCC3)n2)c1	7%	12%	1%	-1%	-1%	13%
COc1ccc2c(c1)CCc1c(C(=O)NCc3cccnc3)noc1-2	u	-1%	15%	u	26%	21µM*
CCOc1c(OC(C)=O)ccc(/C=C/c2ccc3cccc(OC)c3n2)c1[N+](=O)[O-]	-14%	u	13%	6µM*	u	0%
COc1ccc(C(=O)CSc2nc3ncccc3[nH]2)cc1OC	-3%	x	-3%	-4%	-1%	-5%
O=C(Nc1ccc(C(F)(F)F)cc1)c1ccc2nc[nH]c2c1	u	-1%	19%	u	18%	-3%
Cc1ccc(-c2noc(-c3ccccc3C(=O)NCc3ccco3)n2)cc1	17%	x	16%	5.4µM*	16%	6%
Cc1c(C(=O)Nc2ccc3c(c2)CCC3)cccc1[N+](=O)[O-]	u	x	u	13µM*	u	u
CCN1CCc2c(OCc3ccc(C(=O)OC)o3)cccc2C1=O	-13%	-3%	5%	-4%	-3%	-5%
Cc1cccc(Nc2n[nH]c(C)c2[N+](=O)[O-])c1	u	u	3.2µM*	15µM*	2.5µM*	5.8µM*
Cc1cccc(N2CCN(CC(=O)Nc3nccs3)CC2)c1C	u	-18%	-3%	12%	-5%	-8%
SMILES	ELG1 repair inh	SMN2 splice enh	Rab9 promoter act	FLuc modulator	NPC1 prom act	ELG1 genotox
O=C(N/N=C/c1ccccc1F)NC1CCCCC1	u	u	2.8µM*	24µM*	u	u
COc1ccc(OC)c(/C=C2\Oc3cc(OCC(=O)N4CCC[C@H]4C(=O)O)ccc3C2=O)c1	22%	x	5%	u	0%	1%
CC(=O)c1ccc2noc(-c3cccc(C)c3)c2c1	0%	-9%	13%	u	5%	2%
COc1cc(C=O)ccc1OCCCCOc1ccccc1[N+](=O)[O-]	5%	4%	1%	-29%	0%	1%
Cc1ccc(C)c(NC(=O)c2ccc3nc(CCc4ccccc4)oc3c2)c1	x	x	x	-10%	x	x
CCc1c(C)sc(NC(=O)c2ccoc2C)c1C(N)=O	27%	x	20%	11µM*	20%	8%
CCc1ccc(C(=O)COC(=O)c2cccc(N3C(=O)c4c(C)nc5ccccc5c4C3=O)c2)cc1	u	-18%	26%	1.7µM*	u	0%
CCOC(=O)c1c(C)[nH]c(C)c1S(=O)(=O)N(C)CC(=O)Nc1cccc(C(F)(F)F)c1	x	x	x	2%	x	x
CC[C@]12c3[nH]c4cc(-c5ccco5)ccc4c3CCN1C(=O)[C@@H](CC(=O)NCCN1CCOCC1)C[C@@H]2C(=O)N1CCN(C(=O)C2CC2)CC1	u	x	x	x	x	-1%
Cn1c(=O)c2c(nc(Oc3cccc(O)c3)n2C)n(C)c1=O	-18%	x	0%	1%	0%	-3%
CCC(C)NC(=O)c1cn(CC)c2cc(N3CCN(C(=O)c4ccco4)CC3)c(F)cc2c1=O (stereo not drawn)	21µM*	x	-2%	-3%	-8%	-12%
CCOc1ccc(CCNC(=O)Cn2ncn3nc(-c4ccc(OC)cc4)cc3c2=O)cc1	u	x	19%	-5%	14%	u
CNC(=O)/C(C#N)=C/c1ccc(-c2nc3ccccc3s2)o1	u	x	1.4µM*	u	2.8µM*	u
O=C1c2oc3ccccc3c(=O)c2C(c2cccc(O)c2)N1Cc1ccc(F)cc1 (stereo not drawn)	x	-22%	x	-1%	x	x
Cc1cc(N2CCCCC2)nc2ccc(NC(=O)CCC(=O)N3CCN(c4ccccc4)CC3)cc12	x	6%	x	9.5µM*	x	x
COc1ccc(-c2cc(C(F)(F)F)nc(SCCC(=O)Nc3ccc(F)cc3F)n2)cc1	x	-4%	x	-4%	x	x
Cn1ccsc1=NC(=O)c1ccc(CS(C)(=O)=O)cc1	u	x	20%	u	17%	16%
Cc1ccc(CN(C)C(=O)c2cccc(S(=O)(=O)N3CCCC3)c2)o1	10%	x	x	x	x	3%
CCOCCCn1c(=N)c(C(=O)NC2CCCC2)cc2c(=O)n3cccc(C)c3nc21	x	-6%	x	1%	x	x
Cc1ccc(NC(=O)c2ncn[nH]2)cc1	u	15%	2%	17µM*	10%	8%
COCCCN1C(=O)c2ccc(C(=O)Nc3ccccc3OC)cc2C1=O	-2%	20%	-1%	-11%	-2%	3%
COC(=O)c1ccc2c(=O)n(NC(=O)C(c3ccccc3)c3ccccc3)c(=S)[nH]c2c1	26µM*	-17%	-3%	-16%	1%	-9%
